Data from PubChem BioAssay.
Activity calls are given as the source filed them.

Assays:
[1] = anti-His antibody binders, primary screen, artefact control for SMM control protein annotation, biochemical, small-molecule microarray, 635 nm fluorescence (AID 1128); settings: anti-His Alexa647 antibody binding, higher = more signal;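 note: score merges feature fluorescence with signal-to-noise for each printed compound spot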
[2] = system: Human papillomavirus type 1a E7 protein (residues 1-88); experiment: HPV1a E7 small-molecule binders, primary screen, biochemical, small-molecule microarray, residues 1-88, 635 nm (AID 1129); settings: small-molecule microarray binding, fluorescence 635 nm; higher = more signal
[3] = molecular target: Focal adhesion kinase 1 (Homo sapiens) (UniProt Q05397); experiment: small-molecule microarray binders of FAK, primary screen, biochemical, 635/667 nm fluorescence, BSA, DTT (AID 1130); settings: PTK2 binding, 635 nm fluorescence, higher = more signal;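 note: composite of spot emission at 667 nm and signal to noise over triplicate slides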
[4] = system: Fibrinogen (Alexa647-labelled); experiment: fibrinogen binders on compound microarrays, profiling panel, artefact control for SMM control-protein annotation, biochemical, small-molecule microarray, 635/667 nm fluorescence (AID 1131); settings: fibrinogen-A647 binding fluorescence, higher = more signal;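 note: z-score merges 667 nm fluorescence with per-spot signal-to-noise over triplicate slides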
[5] = molecular target: Follistatin (Homo sapiens) (UniProt P19883); experiment: follistatin binders on small-molecule microarrays, primary screen, biochemical, small-molecule microarray, 635/667 nm fluorescence (AID 1132); settings: FST binding, 635 nm fluorescence, higher = more signal
[6] = molecular target: Fibroblast growth factor 2 (Homo sapiens) (UniProt P09038); experiment: FGF2 binders on small-molecule microarrays, primary screen, biochemical, small-molecule microarray, 635/667 nm fluorescence (AID 1133); settings: small-molecule microarray binding, FGF2, fluorescence 635/667; higher = more signal
[7] = mitochondrial membrane potential change in A549 cells, profiling panel, cell-based, JC-1 fluorescence, basal, 24 h, 100 nL (AID 1138); settings: higher = more signal;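 note: A549 lung adenocarcinoma cells under basal conditions with no added stimulus; test concentration not given here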
Lefty1 = Lefty1 binders on small-molecule microarrays, primary screen, biochemical, small-molecule microarray, 635/667 nm fluorescence (AID 1139); settings: small-molecule microarray binding, fluorescence 635/667; higher = more signal
[8] = system: wheat germ agglutinin (Triticum aestivum), Alexa647-labelled; experiment: wheat germ agglutinin binders on compound microarrays, profiling panel, artefact control for SMM control-protein annotation, biochemical, small-molecule microarray, 635/667 nm fluorescence (AID 1140); settings: WGA-A647 binding, 635 nm fluorescence, higher = more signal;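 note: score merges 667 nm feature emission with signal to noise over triplicate slides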
[9] = molecular target: Luciferin 4-monooxygenase (Photinus pyralis) (UniProt P08659); experiment: firefly luciferase enzyme inhibitors, primary screen, biochemical, luminescence, purified enzyme, 2006 set (AID 1141); settings: SteadyGlo luminescence, 30 min, higher = more signal, called active from +8 up or from −8 down;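 note: cell-free assay with purified firefly luciferase at 100 ng per well in PBS; test concentration not given here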
Sequence of Luciferin 4-monooxygenase (Photinus pyralis) (P08659 whole entry, looked up): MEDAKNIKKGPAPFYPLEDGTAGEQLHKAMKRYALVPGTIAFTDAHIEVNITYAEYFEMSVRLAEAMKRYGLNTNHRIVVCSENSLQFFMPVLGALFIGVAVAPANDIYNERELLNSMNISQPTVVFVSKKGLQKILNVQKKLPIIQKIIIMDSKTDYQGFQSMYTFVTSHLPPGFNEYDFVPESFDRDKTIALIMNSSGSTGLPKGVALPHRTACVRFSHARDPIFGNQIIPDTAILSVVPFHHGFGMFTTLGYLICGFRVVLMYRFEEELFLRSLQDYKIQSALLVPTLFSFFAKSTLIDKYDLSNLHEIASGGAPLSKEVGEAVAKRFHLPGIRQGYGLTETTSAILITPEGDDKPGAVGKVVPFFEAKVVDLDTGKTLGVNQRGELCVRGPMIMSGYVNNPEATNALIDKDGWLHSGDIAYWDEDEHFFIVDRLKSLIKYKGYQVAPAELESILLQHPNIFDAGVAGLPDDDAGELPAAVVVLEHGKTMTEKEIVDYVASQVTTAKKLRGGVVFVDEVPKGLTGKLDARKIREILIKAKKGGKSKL

Sequence of Focal adhesion kinase 1 (Homo sapiens) (Q05397 whole entry, looked up): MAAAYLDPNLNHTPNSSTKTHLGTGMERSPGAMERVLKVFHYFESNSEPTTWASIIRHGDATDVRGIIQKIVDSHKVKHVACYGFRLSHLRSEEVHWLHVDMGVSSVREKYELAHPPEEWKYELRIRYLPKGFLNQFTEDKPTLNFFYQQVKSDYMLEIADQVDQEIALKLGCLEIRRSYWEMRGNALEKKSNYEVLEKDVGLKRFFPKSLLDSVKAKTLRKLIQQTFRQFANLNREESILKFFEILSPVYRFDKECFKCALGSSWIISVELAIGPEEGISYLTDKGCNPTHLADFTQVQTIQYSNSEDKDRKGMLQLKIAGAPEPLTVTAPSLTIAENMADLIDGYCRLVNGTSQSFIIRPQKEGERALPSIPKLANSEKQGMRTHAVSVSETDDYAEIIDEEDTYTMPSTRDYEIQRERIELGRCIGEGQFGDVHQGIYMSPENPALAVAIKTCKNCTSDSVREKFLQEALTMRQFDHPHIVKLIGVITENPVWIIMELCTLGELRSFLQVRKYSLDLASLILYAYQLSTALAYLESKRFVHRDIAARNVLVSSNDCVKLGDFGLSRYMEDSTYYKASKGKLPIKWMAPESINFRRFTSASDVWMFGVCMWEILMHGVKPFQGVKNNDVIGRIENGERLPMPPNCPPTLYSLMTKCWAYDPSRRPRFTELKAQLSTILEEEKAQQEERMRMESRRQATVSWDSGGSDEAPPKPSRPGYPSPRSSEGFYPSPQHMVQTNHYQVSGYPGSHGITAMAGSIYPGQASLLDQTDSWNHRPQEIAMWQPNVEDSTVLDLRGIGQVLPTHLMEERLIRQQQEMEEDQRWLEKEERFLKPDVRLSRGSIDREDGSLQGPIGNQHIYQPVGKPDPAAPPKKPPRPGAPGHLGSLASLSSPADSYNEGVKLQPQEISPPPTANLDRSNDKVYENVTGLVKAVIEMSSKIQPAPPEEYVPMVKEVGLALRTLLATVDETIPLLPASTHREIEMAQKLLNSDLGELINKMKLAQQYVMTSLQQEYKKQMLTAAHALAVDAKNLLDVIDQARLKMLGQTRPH
Sequence of Fibroblast growth factor 2 (Homo sapiens) (P09038 whole entry, looked up): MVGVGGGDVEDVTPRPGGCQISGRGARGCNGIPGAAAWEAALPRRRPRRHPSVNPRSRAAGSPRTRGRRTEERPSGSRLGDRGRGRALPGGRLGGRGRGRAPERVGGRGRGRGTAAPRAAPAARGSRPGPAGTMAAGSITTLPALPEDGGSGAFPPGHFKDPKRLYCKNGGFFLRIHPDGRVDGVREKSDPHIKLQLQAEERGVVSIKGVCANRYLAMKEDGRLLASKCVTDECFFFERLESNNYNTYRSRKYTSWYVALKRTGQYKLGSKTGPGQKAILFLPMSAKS
Sequence of Follistatin (Homo sapiens) (P19883 whole entry, looked up): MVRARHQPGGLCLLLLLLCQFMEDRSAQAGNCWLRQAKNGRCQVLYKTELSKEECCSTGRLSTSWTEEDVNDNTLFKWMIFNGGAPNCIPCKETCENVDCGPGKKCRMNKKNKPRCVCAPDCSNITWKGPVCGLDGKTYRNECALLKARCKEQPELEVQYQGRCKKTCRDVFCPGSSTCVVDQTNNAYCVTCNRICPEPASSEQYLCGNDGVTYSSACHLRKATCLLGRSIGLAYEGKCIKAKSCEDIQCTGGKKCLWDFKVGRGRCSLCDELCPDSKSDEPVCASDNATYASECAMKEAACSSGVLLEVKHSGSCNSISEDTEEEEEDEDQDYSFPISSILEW

CCOC(=O)C1=CCC(c2ccccc2)N(S(=O)(=O)CC[Si](C)(C)C)C1 (stereo not given)
composite z-score [1]: 0.149 | composite z-score [2]: -0.401 | composite z-score [3]: 0.384 | composite z-score [4]: -0.325 | composite z-score [5]: -0.172 | composite z-score [6]: -0.617 | z-score [7]: 3.06 | composite z-score (Lefty1): -0.503 | composite z-score [8]: 0.0225 | z-score [9]: 1.2 (inactive)

C=CC[C@@]1(C(=O)NCc2ccccc2)N=C(c2ccc(OCCCO)cc2)O[C@@H]1c1ccccc1N=[N+]=[N-]
composite z-score [1]: 2.41 | composite z-score [2]: 1.24 | composite z-score [3]: 0.649 | composite z-score [4]: 0.993 | composite z-score [5]: 1.28 | composite z-score [6]: 0.281 | z-score [7]: 0.444 | composite z-score (Lefty1): 0.11 | composite z-score [8]: 1 | z-score [9]: -8.72 (active)

CC(C)C(=C=CC[C@@H](O)c1ccccc1OCCO)CCO
composite z-score [1]: 2.31 | composite z-score [2]: 0.43 | composite z-score [3]: 0.306 | composite z-score [4]: 0.442 | composite z-score [5]: 0.71 | composite z-score [6]: 0.853 | z-score [7]: 0.991 | composite z-score (Lefty1): 0.352 | composite z-score [8]: 0.201 | z-score [9]: -1.91 (inactive)

CN(C)C(=O)[C@@]1(Cc2ccccc2CN=[N+]=[N-])N=C(c2ccc(OCCCO)cc2)O[C@H]1c1ccccc1
composite z-score [1]: 2.77 | composite z-score [2]: 1.18 | composite z-score [3]: 0.995 | composite z-score [4]: 0.941 | composite z-score [5]: 0.761 | composite z-score [6]: 1.34 | z-score [7]: 0.0462 | composite z-score (Lefty1): -0.169 | composite z-score [8]: 0.751 | z-score [9]: 0.27 (inactive)

C=C(COC)/C(=C/C[C@@H](OC(C)=O)c1ccc(OCCO)cc1)c1cc(C(=O)OC)ccc1OC
composite z-score [1]: 0.531 | composite z-score [2]: 1.21 | composite z-score [3]: 0.481 | composite z-score [4]: -0.367 | composite z-score [5]: 1.25 | composite z-score [6]: 1.5 | z-score [7]: 0.371 | composite z-score (Lefty1): 1.19 | composite z-score [8]: 0.195 | z-score [9]: -0.371 (inactive)

Cc1ccc(S[C@]2(C(=O)NC(C)C)CC(=O)N(Cc3ccccc3Cl)[C@@H]2c2ccc(CO)cc2I)cc1
composite z-score [1]: 3.21 | composite z-score [2]: 0.164 | composite z-score [3]: -0.0745 | composite z-score [4]: 0.628 | composite z-score [5]: 0.237 | composite z-score [6]: -0.934 | z-score [7]: 0.905 | composite z-score (Lefty1): -0.658 | composite z-score [8]: 0.648 | z-score [9]: -0.102 (inactive)

C=CCOC(=O)[C@@H]1[C@H]2C(=O)O[C@H](c3ccccc3)[C@H](c3ccccc3)N2[C@H](c2ccc(OCCOC(=O)[C@@H]3C[C@@H]4C(=O)N[C@@H](CCCC[N+](C)(C)C)C(=O)N4[C@@H]3c3cccc(OCCO)c3)cc2)[C@@]12C(=O)Nc1ccc(I)cc12
composite z-score [1]: 1.13 | composite z-score [2]: 1.17 | composite z-score [3]: 1.15 | composite z-score [4]: 0.531 | composite z-score [5]: 1.41 | composite z-score [6]: 1.79 | z-score [7]: -1.2 | composite z-score (Lefty1): 1.64 | composite z-score [8]: 0.347 | z-score [9]: -1.82 (inactive)

C=CCOC(=O)[C@H]1[C@@H]2C(=O)O[C@@H](c3ccccc3)[C@@H](c3ccccc3)N2[C@@H](c2ccc(OCCOC(=O)[C@H]3C[C@H]4C(=O)N5CCC[C@H]5C(=O)N4[C@H]3c3ccc(O)cc3)cc2)[C@]12C(=O)Nc1ccccc12
composite z-score [1]: 0.442 | composite z-score [2]: 1.26 | composite z-score [3]: 1.13 | composite z-score [4]: 0.598 | composite z-score [5]: 1.39 | composite z-score [6]: 1.96 | z-score [7]: -1.42 | composite z-score (Lefty1): 1.42 | composite z-score [8]: 0.0976 | z-score [9]: -0.205 (inactive)

C#CCN(Cc1ccccc1Br)C(/C=C/c1ccccc1)CO (stereo not given)
composite z-score [1]: 0.448 | composite z-score [2]: -0.265 | composite z-score [3]: -0.102 | composite z-score [4]: -0.171 | composite z-score [5]: -0.523 | composite z-score [6]: 0.774 | z-score [7]: -1.01 | composite z-score (Lefty1): 0.0437 | composite z-score [8]: -0.618 | z-score [9]: 0.0615 (inactive)

C=CCOC(=O)[C@H]1[C@@H]2C(=O)O[C@@H](c3ccccc3)[C@@H](c3ccccc3)N2[C@@H](c2ccc(OCCOC(=O)[C@H]3C[C@H]4C(=O)N[C@@H](CC(C)C)C(=O)N4[C@H]3c3ccc(O)cc3)cc2)[C@]12C(=O)Nc1ccc(I)cc12
composite z-score [1]: 0.756 | composite z-score [2]: 0.937 | composite z-score [3]: 0.798 | composite z-score [4]: 0.839 | composite z-score [5]: 1.19 | composite z-score [6]: 1.55 | z-score [7]: -1.29 | composite z-score (Lefty1): 1.54 | composite z-score [8]: 0.739 | z-score [9]: -2.02 (inactive)

CCCCC(=C=CC[C@@H](O)c1ccccc1OCCO)CCO
composite z-score [1]: -0.448 | composite z-score [2]: -0.21 | composite z-score [3]: -0.206 | composite z-score [4]: -0.883 | composite z-score [5]: 0.531 | composite z-score [6]: -0.397 | z-score [7]: 1.25 | composite z-score (Lefty1): 0.036 | composite z-score [8]: 0.177 | z-score [9]: -1.85 (inactive)

COc1ccc([Si](C)(C)[C@@H]2[C@@H](CCO)O[C@]3(C(=O)N(Cc4ccc(N5C(=O)COc6ccccc65)cc4)c4ccccc43)[C@H]2C)cc1
composite z-score [1]: 1.58 | composite z-score [2]: 1.18 | composite z-score [3]: 0.571 | composite z-score [4]: 0.814 | composite z-score [5]: 0.59 | composite z-score [6]: 0.621 | z-score [7]: -0.342 | composite z-score (Lefty1): 0.955 | composite z-score [8]: 0.978 | z-score [9]: 0.686 (inactive)

Cc1ccc(S[C@]2(C(=O)NCC(C)C)CC(=O)N(Cc3cc(C(F)(F)F)cc(C(F)(F)F)c3)[C@@H]2c2ccc(CO)cc2I)cc1
composite z-score [1]: -0.316 | composite z-score [2]: -1.08 | composite z-score [3]: -0.55 | composite z-score [4]: -0.819 | composite z-score [5]: -1.59 | composite z-score [6]: -1.1 | z-score [7]: -0.553 | composite z-score (Lefty1): -2.21 | composite z-score [8]: -0.192 | z-score [9]: 0.328 (inactive)

OC([C@@H]1CC(c2ccccc2)=NO1)[C@H]1CC(c2ccccc2)=NO1 (stereo not given in full)
composite z-score [1]: 0.176 | composite z-score [2]: -0.236 | composite z-score [3]: -0.141 | composite z-score [4]: 0.0985 | composite z-score [5]: 0.0914 | composite z-score [6]: 0.128 | z-score [7]: -0.0913 | composite z-score (Lefty1): 0.484 | composite z-score [8]: -0.259 | z-score [9]: -1.46 (inactive)
